This passage reports activity change results from PubChem BioAssay AID743279 (National Center for Advancing Translational Sciences (NCATS), 2014).

The whole screen tested about 360,000 compounds, of which about 17,000 (4.7%) were called active. Not shown: some 5% with an inconclusive outcome. No stated cut-off is given here; in the data, active means activity change below about -50%; inconclusive means mostly about -30% to -49%; inactive means weaker than that. This excerpt belongs to a sample that is enriched for actives.
On the % scale 0 is the no-effect control and ±100 the full control effect.

This test can be described thus: qHTS for Inhibitors of Inflammasome Signaling: IL-1-beta AlphaLISA Primary Screen. The settings on record: THP-1 LPS/ATP IL-1B secretion, 16 h; at 57.5 µM, stronger effect = lower value. Put shortly: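 Secreted IL-1B measured by AlphaLISA bead assay after 16 h compound exposure of THP-1 cells; compounds (final up to 57.5 uM) added 1 h before LPS (250 ng/mL) and ATP (1.25 mM) stimulation; lower signal means less secretion.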
For orientation: In qHTS, concentration-response curves come from the screen itself.
Consider `O=C1/C(=C/c2cccs2)CCc2ccccc21`, for which the activity change was -13.1% (inactive). For `NC(CSC(c1ccccc1)(c1ccccc1)c1ccc(-c2ccccc2)cc1)C(=O)O` (configuration not stated) the value was 1.83% (inactive); for `C=CS(=O)c1sc(Cl)c(N2CCOCC2)c1[N+](=O)[O-]` (configuration not stated), -104% (active). In the case of `CC1(C(=O)NS(=O)(=O)C2CC2)CCCN(C(=O)CSc2ccccc2)C1` (configuration not stated), the activity change is 10.6% (inactive). Turning to `c1ccc(CNCc2ccc(CNCc3ccccc3)cc2)cc1`, the activity change is -20.3% (inactive).

As for `O=C(NCc1cccnc1)c1cccc(-c2cc3ccccc3oc2=O)c1`, the activity change is -3.38% (inactive). Consider `CC(CN1CCC(n2nccc2NC(=O)C2CCCC2)CC1)c1ccccc1` (configuration not stated), for which the activity change is -14% (inactive). Take `CCc1nc2c(OCCc3cccc(OC)c3)cccn2c1N(C)C(=O)c1ccc(C)cc1`: the activity change was -7.64% (inactive). Take `Cc1cc(Cl)ccc1C(=O)C1CCCN(C(=O)c2ccc3c(c2)OCO3)C1` (configuration not stated): the activity change was -15.9% (inactive).

Turning to `O=C(c1cn2ccccc2n1)N1CCc2c([nH]c3ccccc23)C1c1ccccn1` (configuration not stated), the activity change is -15.2% (inactive). For `CCOc1ccc(S(=O)(=O)N2CCC(C(=O)NCc3ccccn3)CC2)cc1Cl`, the activity change is -5.47% (inactive). With `COc1ccccc1NC(=O)C(C)OC(=O)CC1CCCC1` (configuration not stated), the activity change was 23.8% (inactive). Turning to `O=C1c2ccccc2C(=O)C1C(=O)C1CC1`, the activity change is 8.56% (inactive).

In the case of `Cc1cc(-n2nc(C)cc2C)n2nc(C)c(-c3ccccc3)c2n1`, the activity change was -4.92% (inactive). Next, `O=C(NCc1cccc(C(F)(F)F)c1)c1ccc2sc(COCCO)nc2c1`: 28.9% (inactive).

For the compound `CCCCCCCCCCCCN1C(=O)CSC1c1cccnc1` (configuration not stated), the activity change is -56.2% (active). For `O=c1c2c(nc3cc(-c4cccc(Cl)c4)[nH]n13)CCCC2`, the activity change was -102% (active). As for `CCOc1cc(/C=C2\C(=N)N3N=C(C)SC3=NC2=O)ccc1OCCOc1ccccc1`, the activity change is 4.36% (inactive).

Consider `Cc1cccc2cc(CN(Cc3cccs3)C(c3nnnn3C3CCCC3)C(C)C)c(=O)[nH]c12` (configuration not stated), for which the activity change is 0% (inactive). For `CN1CCN(CCNC(=O)Nc2ccccc2[N+](=O)[O-])CC1`, the activity change is -9.61% (inactive). For `O=C(COC(=O)Cn1cnc2ccccc2c1=O)NCC12CC3CC(CC(C3)C1)C2` the value was -52.9% (active); for `C[C@H](CO)N1C[C@H](C)[C@@H](CN(C)C(=O)c2cnccn2)Oc2ncc(Br)cc2C1=O`, 33.8% (inactive). For `COC(=O)c1c(C)oc(C)c1S(=O)(=O)Nc1ccc(C(C)C)cc1` the value was 5.75% (inactive); for `CC(=O)OC(C)C[N+](C)(C)C` (configuration not stated), -70.2% (active).

On to `CCCCN(C(C)=O)c1ccc2c(c1)C1CC2CCN1Cc1ccccc1` (configuration not stated), for which the activity change is -22.2% (inactive). Next, `O=C(N/N=C\c1cc2c(cc1Cl)OCO2)c1ccc(Br)s1`: 7.39% (inactive). Take `CC(=O)C[C@@H]1OC[C@H](CO)N1S(=O)(=O)c1ccc(C)cc1`: the activity change is 5.63% (inactive). `OC[C@@H]1CN(Cc2cccs2)C[C@H](n2cnc3c(NC4CCCC4)ncnc32)O1`: the activity change is -3.1% (inactive). Regarding `Cc1ccnc(NC(=O)c2ccoc2C)c1`, the activity change is -8.69% (inactive).

For `CCCOc1ccc(F)cc1-c1cc(C(=O)Nc2ccc(F)c(Cl)c2)[nH]n1`, the activity change is -11.9% (inactive). In the case of `Cc1cc(=O)oc2cc(NC(=O)C3CC(=O)N(Cc4ccccc4)C3)ccc12` (configuration not stated), the activity change is 0% (inactive). On to `Oc1c(Cl)cc(Cl)cc1/C=N/c1ncn[nH]1`, for which the activity change is -20.2% (inactive). Turning to `Cc1ccc(NC(=O)[C@H](Cc2ccccc2)NC(=O)CC[C@H]2O[C@@H](n3ccc(=O)[nH]c3=O)[C@H](O)[C@@H]2O)cc1C`, the activity change was 6.2% (inactive). For `CC1(C(=O)NS(=O)(=O)c2ccc(Cl)cc2)CCN1C(=O)CC1CCCC1` (configuration not stated) the value was 24.4% (inactive).

Regarding `CCN(CC)C(=O)c1sc2nc(-c3ccccc3)ccc2c1N`, the activity change was -57.4% (active). Turning to `CCN(CC)C(=O)CSc1ncnc2c1cnn2-c1ccccc1`, the activity change was -11.6% (inactive). In the case of `COc1ccccc1NC(=O)c1cc(Cl)nnc1Cl`, the activity change was -97.2% (active).

For the compound `COc1ccc(Nc2ncnc3sc(C)cc23)cc1`, the activity change was 1.88% (inactive). As for `O=C(CCN1CCCCC1)N=Nc1c(O)[nH]c2ccccc12`, the activity change is -74.6% (active). Turning to `Cc1cccc(C)c1NC(=O)C(c1ccccc1)N1CC(=O)Nc2ccccc21` (configuration not stated), the activity change is -11% (inactive).

With `COc1cc(C(=S)N2CCOCC2)cc(OC)c1OC(=O)c1cc([N+](=O)[O-])cc([N+](=O)[O-])c1`, the activity change is 22% (inactive). `COc1ccccc1/C=C1\SC(=O)N(CCC(=O)N(C)C2CCS(=O)(=O)C2)C1=O` (configuration not stated): the activity change was -15.1% (inactive).

Take `O=c1cc(CN2CCCCCCC2)c2c(ccc3ccccc32)o1`: the activity change was 25.6% (inactive). As to `COc1ccc(Cn2nnc3c(=O)[nH]c(C4CCN(C(=O)c5ccccc5Cl)CC4)nc32)cc1`, the activity change is 0% (inactive). Turning to `O=C(NCCc1ccccc1)/C(=C\c1ccc([N+](=O)[O-])cc1)NC(=O)c1ccccc1`, the activity change is 4.21% (inactive). Next, `Cc1ccc(N2CCN(C(=O)c3cccs3)CC2)c(C)c1`: -56% (active); `CSCCC(=O)N1CCCC(CNC(=O)c2ccccc2Cl)C1` (configuration not stated): 27.1% (inactive); `COCCCN(C(=S)Nc1c(C)cc(C)cc1C)C(C)c1ccncc1` (configuration not stated): 0% (inactive). `CCOC(=O)CSc1ccccn1`: the activity change is 3.79% (inactive). For `COc1ccc(CCn2c(=N)c(C(=O)NCc3ccco3)cc3c(=O)n4cccc(C)c4nc32)cc1` the value was -53.7% (active); for `N#C/C(=C\C1=C(N2CCOCC2)C(=C\c2ccccc2)/CC1)C(=O)Nc1ccccc1F`, 5.35% (inactive). On to `O=c1c2ccccc2ncn1CCc1ccncc1`, for which the activity change was -6.13% (inactive).

In the case of `O=C1/C(=C\c2ccc([N+](=O)[O-])cc2)CS(=O)(=O)C/C1=C/c1ccc([N+](=O)[O-])cc1`, the activity change is -99.9% (active). Take `Cc1cc(C)c(C=NNc2nc3c([nH]2)c(=O)n(C)c(=O)n3C)c(C)c1`: the activity change is -9.11% (inactive). Next, `O=C(NCCc1ccc(F)cc1)c1ccc(S(=O)(=O)N2CCCCC2)cc1`: 7.26% (inactive).

As to `COc1ccc(-c2nn(-c3ccccc3)cc2C(=O)Nc2nccs2)cc1OC`, the activity change is -52.5% (active). Take `Cc1nc(N)sc1-c1ccccc1`: the activity change is -26.3% (inactive). `Cc1cccc(S(=O)(=O)N(C)C[C@H]2OCc3cnnn3CCCC(=O)N([C@@H](C)CO)C[C@H]2C)c1`: the activity change is 16.6% (inactive).

For the compound `CCN1CCCC1CNC(=O)c1ccc2c(c1)NC(=O)/C(=C\c1ccccc1F)S2` (configuration not stated), the activity change was -14.5% (inactive). `Cc1c(NC(=O)COC(=O)/C=C/c2cccc(F)c2)c(=O)n(-c2ccccc2)n1C`: the activity change was -1.18% (inactive). Regarding `COc1ccc2c(C)c(CCC(=O)NC3CC3)c(=O)oc2c1C`, the activity change is -19.2% (inactive). Next, `O=C(O)CSc1nccc2ccccc12`: -61.2% (active); `CCOC(=O)[C@]12CCCC=C1N(CCC1=CCCCC1)C(=O)[C@H](CC(=O)N1CCCCC1)C2`: 19.5% (inactive). Regarding `O=C(Nc1ccc(Cl)cc1)c1csc([C@H]2C[C@H](O)[C@@H](CO)O2)n1`, the activity change was 17.6% (inactive). On to `CS(=O)(=O)N(CC(=O)N1CCCC1)Cc1ccccc1`, for which the activity change is 4.88% (inactive). `CCc1nc2c(OCc3ccc(Cl)cc3Cl)cccn2c1N(C)C(=O)C(C)C`: the activity change was -84.1% (active). With `COc1ccc(N)c(C)c1`, the activity change is -25.8% (inactive). For `C=CCn1nc(C(=O)OCC)cc1-c1sc(NC(=O)c2ccccc2)nc1C` the value was -29.6% (inactive); for `O=C1CS(=O)CN1c1ccc(Oc2ccccc2)cc1` (configuration not stated), 15% (inactive); for `O=C(CSc1nnc(N2CCOCC2)n1-c1cccc(F)c1)N1CCN(c2ccccn2)CC1`, 2.69% (inactive). For `CCc1nc2c(OCCOc3ccccc3)cccn2c1N(C)C(=O)c1ccc(OC)cc1`, the activity change was -0.0267% (inactive). Consider `COc1ccc(Cc2nnc(N/N=C/c3ccccc3O)[nH]c2=O)cc1OC`, for which the activity change was -100% (active).

With `CC(C)=C1SC(N2CCN(c3cccc(C)c3)CC2)=NC1=O`, the activity change was -56.9% (active). For `CNS(=O)(=O)c1ccc2c(c1)[nH]c(=S)n2C`, the activity change was -25% (inactive). For the compound `COc1cc(NS(=O)(=O)c2ccc3ccccc3c2)c2ncccc2c1`, the activity change was 20.6% (inactive).

Regarding `CC(=O)c1cc(CN2CCC(C(=O)Nc3cccc(-c4cscn4)c3)CC2)cs1`, the activity change entry was “inactive”. With `O=C(CN1CCSCC1)N/N=C/c1ccc(F)cc1`, the activity change is -9.62% (inactive). Next, `Nc1[nH]c(C(=O)c2ccccc2)c(-c2ccncc2)c1C(=O)NCc1cccc2ccccc12`: 7.69% (inactive); `O=C(OCC(=O)c1c[nH]c2ccccc12)c1cccc(O)c1`: -4.98% (inactive). As to `Cc1ccc(S(=O)(=O)N[C@H]2CCC[C@@H]2O)cc1`, the activity change was 6.2% (inactive).

As for `COc1ccc(NC(=O)CN(C)C(=O)c2cc(C)oc2C)cc1`, the activity change was 24% (inactive). With `CCCCOc1ccc(Cl)cc1CSc1nncn1N`, the activity change is -10.2% (inactive). As to `Cc1cc(Br)cn2c(Cc3ccccc3C(F)(F)F)c(-c3ccc(Cl)cc3)nc12`, the activity change is 25.9% (inactive). Regarding `O=C(CN1C(=O)NC2(CCCCCC2)C1=O)NCc1ccc(F)cc1`, the activity change was -13.3% (inactive).

With `COC(=O)CNS(=O)(=O)c1ccc(OC)cc1`, the activity change was -22.2% (inactive). For the compound `COc1ccc(Cn2c(=O)oc3ccccc32)cc1`, the activity change is -4.96% (inactive).

As to `CC1(C(=O)NCc2ccco2)Cc2c(-c3ccc4c(c3)OCO4)ccnc2O1` (configuration not stated), the activity change is 7.16% (inactive).
